Most compounds without a hit are left out; they make up all but 9.4% or so of the library.
Pf growth 48h: inhibits P. falciparum growth in the first generation, 48 h; Potency, µM (top dose mostly 28.7 µM), inactives show top-dose activity change, negative = inhibition, most hits filed as inhibitors; AID 504832; hit rate 5.9% among 310,000; P. falciparum luciferase growth in erythrocytes, 48 h; note: % is set by controls: 0 for no effect and ±100 for the full control effect
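Firefly luciferase activity from engineered P. falciparum reports growth; inhibitors lower the luminescent signal. Cultures contained 2% hematocrit erythrocytes at 0.1% final parasitemia.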
AMA1-RON2 inh: AMA1-RON2 (P. falciparum) interaction inhibition; AlphaScreen AMA1-biotinylated RON2 peptide binding; Potency, µM (top dose mostly 58.2 µM), for inactives: at the top dose activity change, negative = inhibition, actives largely listed as inhibitors; hit rate 0.2% among 360,000;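 note: 0% = vehicle wells and -100% = peptide control; nearly all actives have a fitted effect of over 45% in size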
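AMA1 (3D7) with his tag at 25 nM final met compounds first, then biotinylated RON2 peptide at 25 nM; detection used donor plus acceptor beads, 10 µg/mL apiece, read by AlphaScreen after 30 min at room temperature.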
SARS PLP yeast: blocks SARS-CoV papain-like protease in a yeast assay | S. cerevisiae expressing SARS-CoV PLpro, growth rescue | Potency, µM (highest dose often 32.9 µM), for inactives: at the highest dose activity, positive = growth rescue, hits mostly activators | hit rate 0.19% among 330,000 | AID 485353; calls by dose curve; note: 0% is about no effect; nearly all actives have a fitted effect of over 55% in size
Pf growth 96h: P. falciparum growth inhibition at 96 hour, primary screen for plastid delayed-death inhibitors. P. falciparum luciferase reporter growth, 96 h. Potency, µM (series often up to 28.7 µM), for inactives: at the top dose activity change, negative = inhibition, actives largely listed as inhibitors. hit rate 6.9% among 320,000. AID 504834; note: % is set by controls: 0 for no effect and ±100 for the full control effect
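Plates of compound plus infected erythrocytes (2% hematocrit, 0.05% parasitemia final) incubate 96 hours, 37 C, 5% CO2. Detection reagent added; reduced luminescence from the parasites' luciferase reporter flags inhibition.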
* marks the source's active call; other numbers are inactive results; ? = inconclusive; / = no result shown; [ ] = another dose, or the depositor's remark. Unless noted, calls come from the whole dose curve; as a rule, active = well fitted curve in the direction sought with a large enough effect; inconclusive = small, poorly fitted or top-dose-only effect, or another doubt; inactive = no such curve, though single readings can be large; an effect the other way counts as inactive or inconclusive. Potency is the fitted concentration of half-maximal effect.

SMILES	Pf growth 48h	AMA1-RON2 inh	SARS PLP yeast	Pf growth 96h
CC(Oc1ccccc1)C(=O)NNC(=O)c1ccccn1 (centres undefined)	9.28µM*	36.2%	7.2%	?
O=C(Nc1ccc([N+](=O)[O-])cn1)c1cc(-c2cccc(Cl)c2)nc2ccccc12	2.08µM*	-0.8%	6.6%	-20.6%
COc1ccccc1CNC(=O)CN(c1ccc(C)cc1)S(=O)(=O)c1c(C)nn(C)c1C	?	-4.6%	26.2%	4.15µM*
O=C(Nc1ccc2c(c1)OCCO2)C1CCN(C(=O)c2ccccc2)CC1	42.8%	2.4%	-3.9%	?
CCn1c(/C=C/N(C(C)=O)c2ccccc2)[n+](CC)c2ccc(Cl)cc21	2.08µM*	6.4%	15.9%	38.5%
CCn1c(/N=C/c2c[nH]c3ccccc23)nc2ccccc21	11.6%	-11.3%	-4.7%	1.85µM*
C/C(=N\NC(=O)c1nnn(-c2nonc2N)c1-c1ccc2c(c1)OCO2)c1ccc(C)cc1	?	-10.7%	2.4%	13.1µM*
CCNc1nc(C#N)nc2c1ncn2-c1cc(F)cc(F)c1	1.65µM*	/	5.5%	?
CCN(CC)CCN(Cc1cc2cc3c(cc2[nH]c1=O)OCO3)C(=S)NCC(C)C	?	-2.2%	-1.3%	3.7µM*
C#CCOCCOCCOCCNc1nc(N2CCN(C(=O)CCCCCCCCCCNC(=O)[C@H](CCCN=C(N)N)n3cc(C[C@@H](C)CC)nn3)CC2)nc(N2CCN(C(=O)CCCCCCCCCCNC(=O)[C@@H]([C@H](C)CC)n3cc(CCCCCN)nn3)CC2)n1	3.29µM*	/	1.2%	8.28µM*
Cc1ccc(C2=Nc3ccccc3N(C(=O)c3ccccc3)C(C)C2)cc1 (centres undefined)	?	-10.7%	-11.1%	11.7µM*
COC(=O)c1c(C(=O)OC)c(-c2cccc(Cl)c2)n2c1CS(=O)C2 (centres undefined)	?	28.7%	1.4%	28.9%
Cc1nn(-c2ccccc2)c2c1C(c1ccc([N+](=O)[O-])cc1)N1C(=N2)C(=O)Nc2ccccc21 (centres undefined)	?	-1.9%[2.32 µM]	14.3%	5.86µM*
O=C(Nc1ccc(O)c(-c2nc3ccccc3o2)c1)C1(c2ccc([N+](=O)[O-])cc2)CCCC1	7.38µM*	39.9%	27.2%	?
CCN(CC)CCN(Cc1cc2cc3c(cc2[nH]c1=O)OCO3)C(=S)NCc1ccco1	-4.3%	-2.8%	-0.8%	6.57µM*
CC1(C(=O)Nc2ccc3c(c2)OCCO3)CCN1C(=O)Cc1ccc(-c2ccccc2)cc1 (centres undefined)	/	-15.0%	/	/
COc1cc(C(=O)NCCC(C)C)ccc1OCc1ccc(Cl)cc1Cl	10.4µM*	21.9%	-20.4%	4.65µM*
CC(=O)c1ccc(NC(=O)C2=CC(c3ccc4c(c3)OCO4)=NS(=O)(=O)N2C)cc1	29.3%	-13.3%	6.0%	1.6%
O=C(O)c1ccc(N/N=C/c2ccc(OC(=O)c3cccc(Cl)c3)cc2)cc1	-6.5%	-10.2%	-1.4%	241.2%
CCOc1ccc(CNC(=O)CCc2cn(C)c3ccccc23)cc1OC	17.3%	-5.4%	4.0%	21.6%
CCOc1ccccc1NC(=O)c1ccccc1NC(=O)c1ccco1	?	0.8%	3.1%	41.2%
COc1ccc(C(C(=O)NCC2CCCO2)N(C(=O)CNC(=O)c2cccs2)c2ccc(C(C)=O)cc2)cc1OC (centres undefined)	11.7µM*	-9.6%	0.3%	?
Cc1cc(C)n(-c2nc(-n3nc(C)cc3C)c3c4c(sc3n2)COC(C)(C)C4)n1	?	/	-14.4%	1.04µM*
CCOc1ccc(-c2ncncc2-c2ccccc2OC)c(O)c1	2.94µM*	12.1%	-0.8%	?
C#CCOCCOCCOCCNc1nc(N2CCN(C(=O)[C@H]([C@@H](C)O)n3cc(CCCCN)nn3)CC2)nc(N2CCN(C(=O)[C@H](CCCCN)n3cc(CC(C)O)nn3)CC2)n1 (some centres undefined)	15.0%	1.6%	1.8%	-9.8%
SMILES	Pf growth 48h	AMA1-RON2 inh	SARS PLP yeast	Pf growth 96h
O=C(O)c1sccc1NC(=O)c1c(Cl)cccc1Cl	52.4%	-10.7%	-1.0%	26.4%
COC(=O)C1=CN(c2cccc(C)c2)C=C(C(=O)OC)C1c1cc(OC)c(O)c([N+](=O)[O-])c1	8.28µM*	?	-5.1%	?
COc1ccc(C2C(C#N)=C(C)NC3=C2C(=O)c2ccccc23)cc1 (centres undefined)	-21.6%	1.2%	-1.6%	?
O=C(N1CCCCC1)C1(c2ccccc2)CCOCC1	-5.2%	6.2%	0.5%	11.7µM*
COc1ccccc1-c1nc(C#N)c(N2CCC(Cc3ccccc3)CC2)o1	?	?	1.1%	9.6%
O=C(Nc1ccnn1C1CCN(C/C=C/c2ccccc2)CC1)C1CCCC1	13.1µM*	0.0%	1.4%	?
COc1ccccc1N(CC(=O)NCCc1ccccc1)C(=O)CCC(=O)Nc1cc(C)ccn1	-11.3%	4.9%	-3.3%	?
CC(C)c1ccc(NC(=O)[C@H](NC(=O)[C@@H]2Cc3ccccc3CN2)c2ccccc2)cc1	?	19.4%	0.5%	?
Cc1ccc2cc(C#N)c(SCC(=O)N3CCCc4ccccc43)nc2c1	-7.7%	20.2%	5.7%	?
CSc1nc2c(c(=O)[nH]c(=O)n2C)n1Cc1ccccc1Cl	-12.8%	-1.5%	0.7%	5.22µM*
COc1ccc(S(=O)(=O)N2CCN(C)CC2)cc1	24.7%	5.2%	0.7%	?
COC(=O)C1=C(C)N(Cc2ccccc2)C(=NCc2ccccc2)N[C@H]1c1cccc(F)c1	?	-7.9%	-1.9%	9.28µM*
O=C(NC(=S)Nc1nc(-c2ccc(Br)cc2)cs1)c1ccco1	29.1%	3.7%	-1.5%	4.4%
N#C/C(=C\C=C\c1ccccc1)C(=O)Nc1ccccc1	23.8%	5.3%	-1.0%	18.5%
O=C(Cc1ccc(S(=O)(=O)N2CCOCC2)s1)N1CCN(S(=O)(=O)c2cccc(F)c2)CC1	/	-4.5%	/	/
CC(=O)Nc1ccc(CN2CCCC(CO)(Cc3ccccc3C)C2)cc1 (centres undefined)	?	-12.9%	1.1%	-11.1%
NC(N)=NC(N)=Nc1cccc(Cl)c1	?	7.1%	1.6%	10.4µM*
Cc1ccc(C)c(N(C(=O)Cn2nnc(-c3cccs3)n2)C(C(=O)NC2CCCC2)c2ccncc2)c1 (centres undefined)	4.65µM*	-7.1%	1.0%	?
Cc1cc(N=Nc2ccc(Cl)cc2)cc(CN2CCOCC2)c1O	4.65µM*	?	-4.6%	2.33µM*
Cn1c(COc2cccc3cccnc23)nnc1SCC(=O)O	48.0%	5.3%	1.0%	10.4µM*
CCN(CC)S(=O)(=O)c1ccc(-c2cc(C(=O)OC)sc2C(F)(F)F)cc1	?	-6.2%	-1.6%	?
CCc1cc(C(=O)NCC(c2ccc(OC)cc2)N2CCOCC2)sc1C (centres undefined)	-0.5%	20.7%	0.8%	-1.0%
COc1ccccc1CNC(=O)CN1C(=O)CSc2ccc(S(=O)(=O)N3CCCC3)cc21	13.1µM*	0.9%	2.5%	?
S=C(NCCc1ccccc1)N1CCCC1	/	4.1%	/	/
O=S(=O)(O)c1ccc(O)c2cc(Nc3ccccc3)ccc12	/	3.16µM*	/	/
CC(C)c1ccccc1NC(=O)c1ccccc1NC(=O)C1CCCCC1	11.7µM*	0.9%	4.5%	186.8%
Cc1ccc(/C=C2\SC(=S)N(CCCC(=O)Nc3ccccc3C(=O)O)C2=O)cc1	18.3%	-4.0%	8.8%	?
O=C(NC(Cc1ccccc1)C(=O)O)/C(=C\c1ccc(F)cc1)NC(=O)c1ccco1 (centres undefined)	14.0%	-2.9%	0.7%	-23.7%
CC(C)CCNC(=O)c1cn(C)c2ccc(S(=O)(=O)N3CCCC3)cc2c1=O	-11.8%	5.1%	-2.3%	?
O=C(CCc1nnc2n(CCc3ccccc3)c(=O)c3ccccc3n12)NCCCN1CCCCC1	-17.8%	0.7%	-1.3%	3.7µM*

Bioassay records (PubChem BioAssay)
